# Data reported in PubChem BioAssay AID1688 (National Center for Advancing Translational Sciences (NCATS), 2009).
# The whole screen tested about 220,000 compounds, of which about 2,400 (1.1%) were called active. A call without a number means that no potency is given here. Not shown: some 7% with an inconclusive outcome. Calls follow the shape of the dose curve; as a rule, active = well fitted inhibition curve with a large enough effect; inconclusive = small, poorly fitted or top-dose-only effect, or effect the other way; inactive = no such curve, though single readings can be large or run the other way. Many of the other results were omitted from the sample, so actives are more common in it than they were.
# Test: qHTS Multiplex Assay to Identify Dual Action Probes in a Cell Model of Huntington: Aggregate Formation (GFP); also: nearly all actives have a fitted effect of over 60% in size
# Details: PC12 HttQ103-GFP aggregates, Acumen cytometry, 40 h; series mostly up to 9.22 µM
# In short: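 Read-out: GFP aggregate count by laser scanning cytometer (488 nm excitation, 500-530 nm emission, 1–25 µm objects >6 SD above background). Cells: PC12, inducible HTTex1-Q103-GFP, 100 nM tebufenozide; compounds titrated.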
# Potency is read from the fitted curve at half-maximal effect.
row,Compound,Potency
1,COc1ccc(C(=O)NC(=S)NNC(=O)CCc2ccccc2)cc1,inactive
2,CCC(C)N1C(=S)SC(C)(C)C1N(O)C(=O)NC1CCCCC1 (centres undefined),inactive
3,Cn1nccc1CNC(=O)c1ccnn1C,inactive
4,CC1(C)CC(=O)c2ccc(O)cc2O1,inactive
5,O=C(CSc1ncn[nH]1)Nc1ccnc2ccccc12,11.2 µM (active)
6,CSc1nc(N(C)NC(=O)c2cccc(C)c2)c2ccccc2n1,1.26 µM (active)
7,Cc1ccc(C(=O)O)cc1S(=O)(=O)NCC1CCCO1 (centres undefined),3.98 µM (active)
8,CC1Cc2ccccc2N1S(=O)(=O)c1ccc(Cl)nc1 (centres undefined),inactive
9,O=C(CNC(=O)c1ccc(-c2ccccc2)cc1)OCc1ccc(Cl)cc1,inactive
10,COc1ccc(-c2[nH]ncc2/C=N/NC(=O)c2cc(Br)ccc2O)c(OC)c1,inactive
11,Oc1c(Cl)cc(Cl)c(Cl)c1Cc1c(O)c(Cl)cc(Cl)c1Cl,5.62 µM (active)
12,Cc1ccc2c(c1)c1ncn(CCC3=CCCCC3)c(=O)c1n2C,inactive
13,CCOC(=O)N1CCN(C(=O)C2CCN(Cc3ccc(OC)cc3OC)CC2)CC1,inactive
14,COC(=O)C1=C(C)N(C)C(=S)NC1c1ccccc1 (centres undefined),3.16 µM (active)
15,COC(=O)c1ccccc1NC(=O)CSc1nnnn1C,inactive
16,COc1ccccc1Oc1ccc(S(=O)(=O)Nc2cccnc2)cc1,11.2 µM (active)
17,Cc1ccc(-c2c[n+](=O)c3c(n2[O-])CCC3)cc1,inactive
18,O=C(O)CCCCCNc1ncnc2ccc(Br)cc12,inactive
19,COCCN1C(=O)N[C@@H](c2ccccc2)C(C(=O)OC)=C1C,inactive
20,CN(C)c1ccc(/C=N/N(Cc2ccccc2)c2ccccc2)cc1,inactive
21,CCOC(=O)c1cc(NC(=O)c2cccnc2)cc(C(=O)OCC)c1,inactive
22,Cn1c(CSCC(=O)Nc2ccccc2)nnc1SCc1ccccc1,inactive
23,CCOC(=O)C1CCN(c2ncnc3c2oc2ccc(Br)cc23)CC1,inactive

row,Compound,Potency
1,CCc1cc(C(=O)c2ccc(OC)cc2)c(NC(=O)CN2CCN(C)CC2)s1,inactive
2,CCOC(=O)c1c(C)oc(C)c(C(=O)OCC)c1=O,inactive
3,O=C(CCC(=O)Nc1ccccc1)N/N=C/c1ccccc1F,inactive
4,O=S(=O)(c1ccc(F)cc1)N1CC=C(c2ccccc2)CC1,inactive
5,NC(=O)C(=O)N/N=C/c1ccc([N+](=O)[O-])o1,inactive
6,O=C(CS(=O)(=O)c1ccc(C(F)(F)F)cn1)NNC(=O)c1ccccc1,inactive
7,CC(C)(C)C(=O)NNC(=O)c1ccc(Oc2cc(Cl)cc(Cl)c2)o1,inactive
8,C#CCNc1ccc(C(=O)OCC)cc1,inactive
9,O=C(Cc1ccc(Cl)c(Cl)c1)Nc1ccc(SC(F)F)cc1,12.6 µM (active)
10,COc1cc(NC(=O)c2ccccc2NS(=O)(=O)c2ccc(Cl)s2)cc(OC)c1,3.98 µM (active)
11,O=C(NCCCn1ccnc1)C(=O)NCC1OCCN1S(=O)(=O)c1cc(F)ccc1F (centres undefined),inactive
12,CCCCN(CCCC)CC(O)Cn1c2ccccc2c(=O)c2ccccc21 (centres undefined),inactive
13,O=C(N/N=C\c1cccc(Br)c1)c1ccccc1-n1cccc1,inactive
14,CC(C)Sc1nnc([C@H](Cc2ccccc2)NC(=O)OC(C)(C)C)o1,inactive
15,Cc1cc(C)cc(OCC(=O)O/N=C(\N)Cc2ccc([N+](=O)[O-])cc2)c1,inactive
16,CN1/C(=C\C(=O)c2cccnc2Cl)C(C)(C)c2ccccc21,inactive
17,O=C(Nc1cccc(Cl)c1)Nc1nnc(-c2ccccc2)o1,inactive
18,Cc1[nH]n(-c2ccccc2)c(=O)c1/C=N/NC(=O)c1ccoc1C,7.08 µM (active)
19,Cc1c(S(=O)(=O)NCc2ccccc2)c(=O)n(C)c(=O)n1C,inactive
20,CC(C)(C)c1cc(C(=O)NN)n(Cc2ccc(Cl)cc2Cl)n1,inactive
21,O=c1c2c(ncn1Cc1ccccc1)nc1n2CCC1,inactive
22,O=C(Cc1c(F)cccc1Cl)Nc1ncc([N+](=O)[O-])s1,10 µM (active)
23,Cc1ccc(N2C(=O)CN=C2Nc2nc(C)cc(C)n2)cc1,inactive

row,Compound,Potency
1,CCOC(=O)c1c(NC(=O)NC(C)(C)C)sc2c1CCN(C)C2,inactive
2,CCOC(=O)c1c(NC(=O)c2ccc(N3CCOCC3)c([N+](=O)[O-])c2)sc(C)c1C,inactive
3,O=C(NNS(=O)(=O)Cc1ccccc1)c1ccc([N+](=O)[O-])cc1,inactive
4,O=C(Nc1nncs1)c1ccccc1NS(=O)(=O)c1cccs1,inactive
5,COc1ccc(Cn2c(=O)sc3ccccc32)cc1OC,0.631 µM (active)
6,COc1ccc(-c2cc(C(=O)NCc3ccco3)no2)cc1OC,inactive
7,COc1ccc(NC(=O)C2=NNC(=O)CC2)cc1S(=O)(=O)N1CCCCC1,inactive
8,CC(=O)COc1ccc2c(-c3ccccc3)cc(=O)oc2c1,inactive
9,O=C(c1ccco1)N1CCN(CCOc2ccccc2)CC1,inactive
10,Cc1ccc(Cl)c(OCC(=O)NN2CCN(C)CC2)c1,inactive
11,Cc1ccc(N=Nc2c(C)[nH]n(-c3ccccc3)c2=O)cc1,inactive
12,CC(C)(C)NC(=O)/C(=C/c1cccnc1)NC(=O)c1ccco1,inactive
13,O=C1CC2(CC(c3ccc(Cl)cc3)=NO2)C(=O)N1c1ccccc1 (centres undefined),inactive
14,O=C(CSc1nc2[nH]ncc2c(=O)n1-c1ccccc1)N1CCCc2ccccc21,inactive
15,Cc1ccc2c(c1)c1ncnc(N3CCc4ccccc4C3)c1n2C,11.2 µM (active)
16,Cc1nc(=O)c(-c2ccccc2)c(C)n1-c1ccc(Br)cc1,inactive
17,COCCn1c(C)cc(C(=O)CSc2ncnc3sc4c(c23)CCC4)c1C,6.31 µM (active)
18,COC(=O)/C=C(\Oc1ccccc1)C1(O)CCCCC1,inactive
19,Cc1ccc2c(c1)c1ncn(Cc3ccc(F)cc3)c(=O)c1n2C,inactive
20,COc1ccc(Cc2cc(-c3ccc(F)cc3)n[nH]c2=O)cc1,inactive
21,Cc1cc(CO)nn1-c1ccc([N+](=O)[O-])cc1,inactive
22,O=C(NC(Nc1nc2ccc([N+](=O)[O-])cc2s1)(C(F)(F)F)C(F)(F)F)c1ccccc1,0.126 µM (active)
23,COC(=O)c1ccccc1NC(=O)c1ccccc1NS(C)(=O)=O,inactive
